Test results reported in the supplement of paper PMC11732987, “Enantioselective OTUD7B fragment discovery through chemoproteomics screening and high-throughput optimisation” (Communications Chemistry, 2025).

Key:
Assay in all cases: log2 ratio of Biotin-Ahx-Ub-VS probe labelling (fragment/DMSO); higher = less target engagement (more negative = stronger competition), active = hit call of the paper (q ≤ 0.05, log2 ratio ≤ -1)
Settings in all cases: compound concentration: 200 uM; treatment time: 3 h
[1] = biological target: T1, USP42 (UniProt Q9H9J4)
T1 sequence (whole entry): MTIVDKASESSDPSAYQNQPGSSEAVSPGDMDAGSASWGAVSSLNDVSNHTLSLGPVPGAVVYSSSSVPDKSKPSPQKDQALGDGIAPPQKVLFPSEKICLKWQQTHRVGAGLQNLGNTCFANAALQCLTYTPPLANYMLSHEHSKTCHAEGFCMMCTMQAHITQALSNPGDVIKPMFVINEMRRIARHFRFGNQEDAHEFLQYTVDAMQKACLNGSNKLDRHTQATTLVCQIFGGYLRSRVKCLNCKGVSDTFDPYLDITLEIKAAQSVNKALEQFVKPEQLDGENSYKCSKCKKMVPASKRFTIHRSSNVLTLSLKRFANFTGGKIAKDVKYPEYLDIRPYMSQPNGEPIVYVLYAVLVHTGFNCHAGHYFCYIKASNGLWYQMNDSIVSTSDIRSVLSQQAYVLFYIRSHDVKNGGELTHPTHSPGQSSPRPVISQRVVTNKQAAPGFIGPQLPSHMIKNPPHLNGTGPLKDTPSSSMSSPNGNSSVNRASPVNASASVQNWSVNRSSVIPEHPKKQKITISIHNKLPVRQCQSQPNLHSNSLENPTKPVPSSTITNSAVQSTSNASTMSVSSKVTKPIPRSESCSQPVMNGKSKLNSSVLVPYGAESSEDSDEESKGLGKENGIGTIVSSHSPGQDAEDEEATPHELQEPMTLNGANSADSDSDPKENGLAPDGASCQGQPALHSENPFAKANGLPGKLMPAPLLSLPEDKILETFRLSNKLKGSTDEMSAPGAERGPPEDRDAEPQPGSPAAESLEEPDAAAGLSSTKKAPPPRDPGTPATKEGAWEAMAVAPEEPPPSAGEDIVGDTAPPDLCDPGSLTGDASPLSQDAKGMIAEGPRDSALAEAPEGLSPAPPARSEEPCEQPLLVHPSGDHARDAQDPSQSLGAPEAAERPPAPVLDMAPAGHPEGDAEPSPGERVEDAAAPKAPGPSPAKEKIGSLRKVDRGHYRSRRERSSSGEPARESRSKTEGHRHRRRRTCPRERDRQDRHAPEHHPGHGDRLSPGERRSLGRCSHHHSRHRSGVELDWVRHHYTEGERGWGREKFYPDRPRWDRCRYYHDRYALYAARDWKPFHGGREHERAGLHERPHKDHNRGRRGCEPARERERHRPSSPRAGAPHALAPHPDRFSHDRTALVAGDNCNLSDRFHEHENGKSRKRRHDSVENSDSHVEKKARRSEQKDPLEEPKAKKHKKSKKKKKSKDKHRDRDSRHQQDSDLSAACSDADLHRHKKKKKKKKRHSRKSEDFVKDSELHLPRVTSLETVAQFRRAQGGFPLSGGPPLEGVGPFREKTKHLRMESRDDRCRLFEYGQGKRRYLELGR
Procedure, shortened: (§1)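 Each value is an average log2 ratio of fragment to vehicle, tested by unpaired t-test. The underlying Spectronaut label-free quantities were global-median-normalised, and only proteins with ≥2 unique peptides were included. Triplicate HEK293T lysate samples (495 µg) were exposed to fragment at 200 µM or vehicle for 3 h, then to Biotin-Ahx-Ub-VS at 0.5 µM final for 1 h, before NeutrAvidin enrichment of labelled DUBs, LysC and trypsin digestion, and diaPASEF LC-MS/MS.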

[2] = biological target: USP46 (UniProt P62068)
Procedure, shortened: as §1

[3] = biological target: T2, USP47 (UniProt Q96K76)
T2 sequence (whole entry): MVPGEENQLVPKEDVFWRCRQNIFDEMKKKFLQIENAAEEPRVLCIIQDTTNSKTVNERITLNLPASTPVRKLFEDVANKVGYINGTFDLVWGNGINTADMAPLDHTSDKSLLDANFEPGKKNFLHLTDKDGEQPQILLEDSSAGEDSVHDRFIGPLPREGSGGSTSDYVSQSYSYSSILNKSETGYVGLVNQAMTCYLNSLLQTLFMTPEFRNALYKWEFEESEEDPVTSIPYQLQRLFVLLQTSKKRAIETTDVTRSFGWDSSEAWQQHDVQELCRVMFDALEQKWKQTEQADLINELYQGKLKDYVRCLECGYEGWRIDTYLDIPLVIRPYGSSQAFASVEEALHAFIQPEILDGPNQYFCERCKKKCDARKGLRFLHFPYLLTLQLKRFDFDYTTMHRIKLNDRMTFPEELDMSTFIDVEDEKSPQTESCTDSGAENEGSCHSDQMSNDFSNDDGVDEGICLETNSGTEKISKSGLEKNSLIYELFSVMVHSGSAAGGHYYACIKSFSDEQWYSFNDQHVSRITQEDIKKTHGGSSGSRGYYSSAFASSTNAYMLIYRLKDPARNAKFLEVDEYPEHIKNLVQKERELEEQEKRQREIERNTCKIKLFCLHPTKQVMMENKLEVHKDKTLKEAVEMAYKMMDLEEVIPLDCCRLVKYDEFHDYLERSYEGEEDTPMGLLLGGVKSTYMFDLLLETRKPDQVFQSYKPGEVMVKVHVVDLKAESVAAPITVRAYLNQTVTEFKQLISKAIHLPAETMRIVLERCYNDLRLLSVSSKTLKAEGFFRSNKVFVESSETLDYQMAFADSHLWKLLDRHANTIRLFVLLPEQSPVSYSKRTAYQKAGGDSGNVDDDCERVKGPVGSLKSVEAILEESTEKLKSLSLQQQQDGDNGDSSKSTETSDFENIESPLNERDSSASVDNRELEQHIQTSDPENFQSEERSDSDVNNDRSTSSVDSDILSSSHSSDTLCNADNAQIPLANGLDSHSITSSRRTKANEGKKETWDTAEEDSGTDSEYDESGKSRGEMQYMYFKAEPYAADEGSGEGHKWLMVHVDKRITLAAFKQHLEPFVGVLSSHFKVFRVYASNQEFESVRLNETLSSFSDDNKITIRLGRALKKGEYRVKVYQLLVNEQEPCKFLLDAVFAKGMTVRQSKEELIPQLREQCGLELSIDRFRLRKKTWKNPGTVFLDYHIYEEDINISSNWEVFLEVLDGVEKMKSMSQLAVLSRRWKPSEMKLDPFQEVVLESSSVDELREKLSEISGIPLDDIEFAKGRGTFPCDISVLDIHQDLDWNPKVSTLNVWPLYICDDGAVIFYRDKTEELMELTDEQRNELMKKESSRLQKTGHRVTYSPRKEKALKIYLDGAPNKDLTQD
Procedure, shortened: as §1

[4] = biological target: T3, USP48 (UniProt Q86UV5)
T3 sequence (whole entry): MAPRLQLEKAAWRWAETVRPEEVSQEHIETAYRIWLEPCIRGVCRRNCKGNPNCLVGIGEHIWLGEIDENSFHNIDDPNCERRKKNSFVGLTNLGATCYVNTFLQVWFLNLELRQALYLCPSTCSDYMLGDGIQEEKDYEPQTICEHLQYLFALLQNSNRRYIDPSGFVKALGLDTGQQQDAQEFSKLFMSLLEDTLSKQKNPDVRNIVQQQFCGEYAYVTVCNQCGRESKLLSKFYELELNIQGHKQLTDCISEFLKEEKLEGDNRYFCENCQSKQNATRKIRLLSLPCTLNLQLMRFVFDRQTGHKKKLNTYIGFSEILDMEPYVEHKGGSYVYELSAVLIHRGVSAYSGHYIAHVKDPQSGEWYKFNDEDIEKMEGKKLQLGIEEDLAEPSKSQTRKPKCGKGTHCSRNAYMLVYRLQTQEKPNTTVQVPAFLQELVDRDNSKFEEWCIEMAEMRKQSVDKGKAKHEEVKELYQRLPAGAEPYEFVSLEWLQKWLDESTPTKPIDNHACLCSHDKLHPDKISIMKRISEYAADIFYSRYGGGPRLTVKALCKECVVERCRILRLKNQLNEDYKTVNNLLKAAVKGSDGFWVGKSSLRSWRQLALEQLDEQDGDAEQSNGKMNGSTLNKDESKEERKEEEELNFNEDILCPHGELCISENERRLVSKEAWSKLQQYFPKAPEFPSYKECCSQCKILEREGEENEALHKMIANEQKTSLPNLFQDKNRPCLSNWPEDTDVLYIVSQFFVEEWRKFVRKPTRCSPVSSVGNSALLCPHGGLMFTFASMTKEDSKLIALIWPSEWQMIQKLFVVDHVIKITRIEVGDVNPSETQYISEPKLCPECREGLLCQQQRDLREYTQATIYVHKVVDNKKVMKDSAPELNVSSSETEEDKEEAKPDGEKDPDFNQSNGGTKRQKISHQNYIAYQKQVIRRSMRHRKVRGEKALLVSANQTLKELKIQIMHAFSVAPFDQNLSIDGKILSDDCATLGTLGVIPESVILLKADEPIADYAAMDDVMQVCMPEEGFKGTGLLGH
Procedure, shortened: as §1

[5] = biological target: T4, USP5 (UniProt P45974)
T4 sequence (whole entry): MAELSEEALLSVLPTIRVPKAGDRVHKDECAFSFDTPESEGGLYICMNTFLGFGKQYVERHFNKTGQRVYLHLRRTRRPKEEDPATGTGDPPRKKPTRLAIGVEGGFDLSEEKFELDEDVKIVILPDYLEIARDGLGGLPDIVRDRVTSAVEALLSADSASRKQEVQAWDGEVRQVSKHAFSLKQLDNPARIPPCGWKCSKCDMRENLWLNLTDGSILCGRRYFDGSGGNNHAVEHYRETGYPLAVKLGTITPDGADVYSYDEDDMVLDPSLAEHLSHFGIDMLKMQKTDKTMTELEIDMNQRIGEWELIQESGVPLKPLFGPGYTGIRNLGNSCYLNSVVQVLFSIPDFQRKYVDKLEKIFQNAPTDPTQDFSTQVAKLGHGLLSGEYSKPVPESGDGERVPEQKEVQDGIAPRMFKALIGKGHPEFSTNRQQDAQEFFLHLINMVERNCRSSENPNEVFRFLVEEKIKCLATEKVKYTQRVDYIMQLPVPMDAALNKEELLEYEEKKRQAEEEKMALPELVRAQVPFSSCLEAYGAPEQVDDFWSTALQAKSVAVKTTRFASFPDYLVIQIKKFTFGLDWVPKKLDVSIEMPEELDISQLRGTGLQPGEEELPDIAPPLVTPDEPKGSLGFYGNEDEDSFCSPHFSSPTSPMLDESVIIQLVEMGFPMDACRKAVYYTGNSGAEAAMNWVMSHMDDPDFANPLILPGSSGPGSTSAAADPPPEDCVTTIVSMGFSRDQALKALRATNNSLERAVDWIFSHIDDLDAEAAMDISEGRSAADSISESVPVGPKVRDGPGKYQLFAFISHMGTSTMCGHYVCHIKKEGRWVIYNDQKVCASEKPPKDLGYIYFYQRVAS
Procedure, shortened: as §1

[6] = biological target: USP54 (UniProt Q70EL1)
Procedure, shortened: as §1

[7] = biological target: USP7 (UniProt Q93009)
Procedure, shortened: as §1

[8] = biological target: T5, USP8 (UniProt P40818)
T5 sequence (whole entry): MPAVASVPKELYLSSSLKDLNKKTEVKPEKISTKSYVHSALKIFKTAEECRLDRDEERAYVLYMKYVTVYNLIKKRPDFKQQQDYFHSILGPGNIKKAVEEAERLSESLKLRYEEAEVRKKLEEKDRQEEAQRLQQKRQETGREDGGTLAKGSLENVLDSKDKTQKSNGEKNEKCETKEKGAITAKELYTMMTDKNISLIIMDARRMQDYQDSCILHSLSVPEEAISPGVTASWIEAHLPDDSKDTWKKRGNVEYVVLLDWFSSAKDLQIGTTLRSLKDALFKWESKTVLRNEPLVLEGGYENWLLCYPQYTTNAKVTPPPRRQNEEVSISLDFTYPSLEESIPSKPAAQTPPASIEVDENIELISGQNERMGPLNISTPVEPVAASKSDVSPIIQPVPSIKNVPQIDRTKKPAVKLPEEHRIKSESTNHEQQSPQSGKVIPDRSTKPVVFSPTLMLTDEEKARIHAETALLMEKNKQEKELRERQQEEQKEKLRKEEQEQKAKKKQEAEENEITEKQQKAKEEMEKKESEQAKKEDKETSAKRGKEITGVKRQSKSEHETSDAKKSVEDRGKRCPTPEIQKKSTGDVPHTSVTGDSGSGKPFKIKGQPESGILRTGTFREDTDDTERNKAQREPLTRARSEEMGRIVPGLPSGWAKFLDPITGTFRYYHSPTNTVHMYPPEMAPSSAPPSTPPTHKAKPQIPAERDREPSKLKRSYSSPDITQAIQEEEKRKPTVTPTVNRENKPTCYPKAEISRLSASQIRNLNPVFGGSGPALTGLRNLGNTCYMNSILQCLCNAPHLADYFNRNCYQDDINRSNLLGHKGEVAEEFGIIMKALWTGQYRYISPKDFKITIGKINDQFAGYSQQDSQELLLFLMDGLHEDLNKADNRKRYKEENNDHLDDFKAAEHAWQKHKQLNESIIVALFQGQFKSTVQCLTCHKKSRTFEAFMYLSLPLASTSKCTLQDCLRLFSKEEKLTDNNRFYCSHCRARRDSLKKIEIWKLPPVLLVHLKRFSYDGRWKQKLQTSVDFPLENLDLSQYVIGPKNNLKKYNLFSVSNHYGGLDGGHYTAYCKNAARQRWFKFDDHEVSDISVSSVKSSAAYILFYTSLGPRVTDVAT
Procedure, shortened: as §1

[9] = biological target: USP9X (UniProt Q93008)
Procedure, shortened: as §1

[10] = biological target: UniProt O00487
Procedure, shortened: as §1

Measured: log2 ratio of Biotin-Ahx-Ub-VS probe labelling

Sequence of USP54 (Q70EL1 whole entry): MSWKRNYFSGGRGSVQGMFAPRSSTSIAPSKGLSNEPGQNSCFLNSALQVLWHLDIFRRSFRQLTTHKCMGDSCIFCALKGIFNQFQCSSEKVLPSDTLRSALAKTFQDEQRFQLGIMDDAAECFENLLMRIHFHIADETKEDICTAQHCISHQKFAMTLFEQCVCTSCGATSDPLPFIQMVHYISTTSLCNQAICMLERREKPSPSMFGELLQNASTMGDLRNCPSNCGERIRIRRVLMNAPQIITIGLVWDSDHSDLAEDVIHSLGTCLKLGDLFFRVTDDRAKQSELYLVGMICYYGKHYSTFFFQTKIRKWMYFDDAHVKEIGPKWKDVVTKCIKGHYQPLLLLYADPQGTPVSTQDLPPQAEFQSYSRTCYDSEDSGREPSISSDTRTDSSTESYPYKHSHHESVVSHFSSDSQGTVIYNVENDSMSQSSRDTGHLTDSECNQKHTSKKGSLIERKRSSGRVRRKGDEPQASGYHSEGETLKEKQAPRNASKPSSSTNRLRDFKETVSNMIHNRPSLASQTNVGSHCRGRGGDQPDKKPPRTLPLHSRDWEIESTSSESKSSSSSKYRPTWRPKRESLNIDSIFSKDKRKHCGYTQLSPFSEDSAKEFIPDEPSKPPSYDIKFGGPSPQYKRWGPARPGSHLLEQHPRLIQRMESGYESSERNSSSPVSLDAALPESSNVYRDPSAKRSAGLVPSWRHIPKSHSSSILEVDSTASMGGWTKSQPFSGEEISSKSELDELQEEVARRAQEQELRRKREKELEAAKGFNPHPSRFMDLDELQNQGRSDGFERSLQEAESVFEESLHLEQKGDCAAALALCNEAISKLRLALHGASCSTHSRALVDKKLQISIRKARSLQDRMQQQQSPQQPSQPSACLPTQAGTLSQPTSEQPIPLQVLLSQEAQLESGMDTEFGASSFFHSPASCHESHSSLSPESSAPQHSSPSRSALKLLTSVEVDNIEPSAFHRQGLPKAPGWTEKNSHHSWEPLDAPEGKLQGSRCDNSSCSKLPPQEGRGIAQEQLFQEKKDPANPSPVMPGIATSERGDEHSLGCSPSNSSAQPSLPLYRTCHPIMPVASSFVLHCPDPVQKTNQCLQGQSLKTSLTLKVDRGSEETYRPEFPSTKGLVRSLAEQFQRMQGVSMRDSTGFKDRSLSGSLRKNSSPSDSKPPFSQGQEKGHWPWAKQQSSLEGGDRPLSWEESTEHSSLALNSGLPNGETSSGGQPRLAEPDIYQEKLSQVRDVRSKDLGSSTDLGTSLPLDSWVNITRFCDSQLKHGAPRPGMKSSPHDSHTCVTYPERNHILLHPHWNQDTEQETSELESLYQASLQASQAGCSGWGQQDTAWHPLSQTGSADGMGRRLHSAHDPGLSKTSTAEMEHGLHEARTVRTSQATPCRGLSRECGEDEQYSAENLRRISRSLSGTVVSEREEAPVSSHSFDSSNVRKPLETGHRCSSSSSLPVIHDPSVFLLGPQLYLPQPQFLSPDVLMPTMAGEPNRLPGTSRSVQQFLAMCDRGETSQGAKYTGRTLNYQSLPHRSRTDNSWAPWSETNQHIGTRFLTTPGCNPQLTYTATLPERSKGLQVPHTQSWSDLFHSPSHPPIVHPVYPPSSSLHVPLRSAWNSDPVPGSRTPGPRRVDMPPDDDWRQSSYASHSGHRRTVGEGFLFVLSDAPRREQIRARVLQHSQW
Sequence of USP7 (Q93009 whole entry, looked up): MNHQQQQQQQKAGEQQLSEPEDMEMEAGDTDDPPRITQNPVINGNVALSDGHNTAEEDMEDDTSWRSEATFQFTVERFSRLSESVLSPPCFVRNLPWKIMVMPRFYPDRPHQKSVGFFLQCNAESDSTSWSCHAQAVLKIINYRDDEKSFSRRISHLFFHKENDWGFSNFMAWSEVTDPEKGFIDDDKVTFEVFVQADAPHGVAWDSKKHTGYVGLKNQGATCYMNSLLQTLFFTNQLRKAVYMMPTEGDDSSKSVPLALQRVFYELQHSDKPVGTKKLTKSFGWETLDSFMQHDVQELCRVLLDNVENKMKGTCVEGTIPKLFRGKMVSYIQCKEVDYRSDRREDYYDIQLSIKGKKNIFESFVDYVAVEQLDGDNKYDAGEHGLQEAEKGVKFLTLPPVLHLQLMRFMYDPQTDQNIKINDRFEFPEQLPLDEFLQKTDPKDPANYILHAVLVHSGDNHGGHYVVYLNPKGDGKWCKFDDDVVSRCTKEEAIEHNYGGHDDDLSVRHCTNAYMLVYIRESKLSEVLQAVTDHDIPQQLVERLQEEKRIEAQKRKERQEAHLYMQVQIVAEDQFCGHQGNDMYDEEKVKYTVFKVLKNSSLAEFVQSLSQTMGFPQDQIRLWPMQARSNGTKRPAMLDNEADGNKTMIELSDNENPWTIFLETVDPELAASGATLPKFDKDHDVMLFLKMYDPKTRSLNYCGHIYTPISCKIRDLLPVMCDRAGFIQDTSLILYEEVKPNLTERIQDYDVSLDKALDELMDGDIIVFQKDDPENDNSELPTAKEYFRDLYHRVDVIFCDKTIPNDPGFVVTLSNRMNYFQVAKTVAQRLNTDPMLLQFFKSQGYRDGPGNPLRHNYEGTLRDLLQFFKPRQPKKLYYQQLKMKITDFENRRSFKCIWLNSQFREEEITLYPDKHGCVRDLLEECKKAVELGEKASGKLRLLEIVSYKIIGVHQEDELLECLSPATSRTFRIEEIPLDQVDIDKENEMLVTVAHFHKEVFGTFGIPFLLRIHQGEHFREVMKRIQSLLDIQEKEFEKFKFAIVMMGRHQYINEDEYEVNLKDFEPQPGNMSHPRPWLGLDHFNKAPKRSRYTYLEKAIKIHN
Sequence of USP46 (P62068 whole entry): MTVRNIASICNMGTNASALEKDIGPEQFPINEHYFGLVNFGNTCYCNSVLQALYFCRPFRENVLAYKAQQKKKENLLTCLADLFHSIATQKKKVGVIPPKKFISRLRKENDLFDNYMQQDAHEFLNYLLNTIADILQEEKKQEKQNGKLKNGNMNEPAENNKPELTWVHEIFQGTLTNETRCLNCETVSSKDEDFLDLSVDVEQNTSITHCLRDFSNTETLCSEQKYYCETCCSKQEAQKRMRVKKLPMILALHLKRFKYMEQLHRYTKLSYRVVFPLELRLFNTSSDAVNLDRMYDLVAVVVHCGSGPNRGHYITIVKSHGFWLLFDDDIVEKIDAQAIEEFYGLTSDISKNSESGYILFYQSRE
Sequence of UniProt O00487 (O00487 whole entry): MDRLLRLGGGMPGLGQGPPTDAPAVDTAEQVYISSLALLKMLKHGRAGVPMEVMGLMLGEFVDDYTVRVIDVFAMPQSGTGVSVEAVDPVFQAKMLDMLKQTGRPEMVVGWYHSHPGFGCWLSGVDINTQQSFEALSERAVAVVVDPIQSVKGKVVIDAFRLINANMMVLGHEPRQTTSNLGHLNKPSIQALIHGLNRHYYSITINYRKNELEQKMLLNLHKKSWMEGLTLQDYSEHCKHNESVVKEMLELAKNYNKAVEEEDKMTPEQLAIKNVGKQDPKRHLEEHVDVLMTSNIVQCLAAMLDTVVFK

CN1C(=O)c2ccc(NC(=O)CCl)cc2C1=O
inactive: [1] 0.714 | [2] -0.152 | [3] -0.217 | [4] -0.208 | [5] -0.508 | [6] 0.112 | [7] -0.743 | [8] -0.236 | [9] -0.202 | [10] 0.0214

O=C(CCl)NC1CCN(C(=O)C2CCCCC2)CC1
inactive: [1] 0.471 | [2] 0.262 | [3] 0.301 | [4] 0.136 | [5] -0.157 | [6] 0.282 | [7] -0.045 | [8] 0.139 | [9] 0.243 | [10] 0.0749

Cc1cc(C2CCCN2C(=O)CCl)nn1C.Cl (stereo not given)
inactive: [1] 0.512 | [2] -0.144 | [3] -0.308 | [4] -0.159 | [5] -0.0636 | [6] -0.39 | [7] -0.329 | [8] -0.274 | [9] -0.131 | [10] -0.229
